# Screening data (PubChem BioAssay)
# IL-1B inflam inh = inflammasome signaling inhibition, IL-1 beta readout; THP-1 LPS/ATP IL-1B secretion, AlphaLISA, 16 h; active compounds read low; activity change, % at 57.5 µM; actives 4.7% (n = 360,000); AID 743279; in the data active = activity change below about -50%; inconclusive = mostly about -30% to -49%
#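 Secreted IL-1B measured by AlphaLISA bead assay after 16 h compound exposure of THP-1 cells; compounds (final up to 57.5 uM) added 1 h before LPS (250 ng/mL) and ATP (1.25 mM) stimulation; lower signal means less secretion.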
# TDP1 cell CPT = DT40-hTDP1 cell growth loss with CPT; chicken DT40 Tdp1-/-;hTDP1 cells + 20 nM CPT, ATP luminescence, 48 h; Potency, µM (top dose mostly 46.2 µM), hits mostly inhibitors; actives 12% (n = 420,000); also: nearly all actives have a fitted effect of over 55% in size
#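 Cell growth measured by CellTiter-Glo luminescence after a minimum 48 h, 37 C compound exposure with 20 nM CPT in Tdp1-knockout DT40 cells stably expressing hTDP1, seeded 400/well; qHTS titration format.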
# ALOX12 inh = inhibitors of human 12S-lipoxygenase ALOX12; P18054; purified 12hLO, xylenol orange hydroperoxide absorbance; Potency, µM (highest dose often 108 µM), usual class: inhibitors; actives 1.1% (n = 580,000)
# Target sequence (P18054 whole entry, looked up): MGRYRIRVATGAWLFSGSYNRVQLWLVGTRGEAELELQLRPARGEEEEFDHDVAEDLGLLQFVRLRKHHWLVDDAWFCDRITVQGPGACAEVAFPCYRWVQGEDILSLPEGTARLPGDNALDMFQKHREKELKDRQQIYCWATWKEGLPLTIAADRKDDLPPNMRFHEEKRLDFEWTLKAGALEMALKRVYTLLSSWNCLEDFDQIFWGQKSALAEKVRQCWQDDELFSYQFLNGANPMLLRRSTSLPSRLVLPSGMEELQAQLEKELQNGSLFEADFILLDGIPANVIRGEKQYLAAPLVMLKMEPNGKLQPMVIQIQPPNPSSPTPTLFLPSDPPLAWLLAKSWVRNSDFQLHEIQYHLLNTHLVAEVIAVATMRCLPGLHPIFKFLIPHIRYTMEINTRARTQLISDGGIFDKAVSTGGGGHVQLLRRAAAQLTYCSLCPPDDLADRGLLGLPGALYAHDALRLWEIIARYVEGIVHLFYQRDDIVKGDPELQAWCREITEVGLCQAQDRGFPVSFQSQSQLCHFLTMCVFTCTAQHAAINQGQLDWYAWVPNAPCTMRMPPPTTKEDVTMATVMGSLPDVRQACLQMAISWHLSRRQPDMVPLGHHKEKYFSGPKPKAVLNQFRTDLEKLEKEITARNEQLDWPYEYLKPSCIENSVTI
#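 Hydroperoxide product was detected by ferrous iron/xylenol orange as the 573 to 405 nm absorbance ratio. Arachidonic acid at 40 uM (final) was turned over for 30 min at room temperature by 150 nM human 12hLO, pH 7.0 Hepes buffer, after 15 min compound preincubation.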
# DT40 TDP1 no CPT = qHTS for Inhibitors of human tyrosyl-DNA phosphodiesterase 1 (TDP1): qHTS in cells in absence of CPT; DT40 Tdp1-/- hTDP1 cells, no CPT, ATP luminescence, 48 h; Potency, µM (titrated, usually from 46.2 µM), actives largely listed as inhibitors; actives 15% (n = 420,000); also: nearly all actives have a fitted effect of over 55% in size
#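 Luminescent ATP content (CellTiter-Glo) served as the growth readout. Knockout chicken DT40 cells expressing human TDP1 were exposed to compounds without camptothecin for a minimum 48 hr at 37 °C.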
# HT1080-NT tox = kills 2HG-producing HT-1080-NT fibrosarcoma cells | HT-1080-NT fibrosarcoma viability, CellTiter-Glo ATP luminescence, 48 h | actives 1.6% (n = 360,000) | Potency, µM (top dose mostly 46.1 µM), usual class: cytotoxic;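 also: NT is the 2HG producing partner of a matched IDH1 knockdown line; nearly all actives have a fitted effect of over 55% in size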
#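 Compounds were tested in concentration-response format on HT-1080-NT cells for 48 hours at 37 degrees C. Cell viability came from CellTiter-Glo luminescence; curves were classified by r2, response magnitude and activity.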
# HT1080 IDH1KD tx = HT-1080 IDH1 knockdown cell toxicity (counter line); Potency, µM (top dose mostly 46.1 µM), most hits filed as cytotoxic; HT-1080 IDH1 knockdown viability, ATP luminescence, 48 h; actives 2% (n = 360,000)
#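 After a 2 h attachment period, IDH1KD HT-1080 cells took pin-transferred compound for 48 h at 37 °C; ATP-based luminescence after 10 min room-temperature reagent incubation reported viability.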
# A number is an active result; . = inactive; ? = inconclusive; / = no result shown; [ ] = another dose, or the depositor's remark. This is one part of a sample in which hits are shown more often than they occur. Unless noted, calls follow the shape of the dose curve; as a rule, active = well fitted curve in the direction sought with a large enough effect; inconclusive = small, poorly fitted or top-dose-only effect, or another doubt; inactive = no such curve, though single readings can be large; an effect the other way counts as inactive or inconclusive.
SMILES,IL-1B inflam inh,TDP1 cell CPT,ALOX12 inh,DT40 TDP1 no CPT,HT1080-NT tox,HT1080 IDH1KD tx
COc1cc(C#N)ccc1OCc1ccc(Br)cc1F,/,/,.,/,/,/
CC(C)Cn1nc(C(=O)Nc2ccc3c(c2)CCC3)c2ccccc2c1=O,/,/,.,/,/,/
O=C(c1cccc(F)c1)N1CCC[C@H]1c1nc(-c2ccccc2)no1,/,/,.,/,/,/
COc1ccccc1OCC(=O)N(Cc1nc(-c2ccccc2)no1)C1CCCCC1,.,23µM,?,21µM,.,.
COCc1c(C(=O)Nc2ccc3nc(N4CCOCC4)sc3c2)oc2ccccc12,.,14.6µM,.,?,.,.
CCOc1ccc(CNc2ccc3c(c2)ncn3C)cc1,.,.,?,?,.,.
Cc1ccc(NC(=O)c2oc3ccccc3c2NC(=O)c2cc3ccccc3o2)cc1,/,?,.,16µM,/,/
CC(=O)Nc1ccc(NC(=O)C(Cc2ccccc2)NC(=O)C2CCC(C)CC2)cc1 (stereo not drawn),.,.,.,.,.,.
CCOC(=O)c1cccc(NC(=O)CCc2nc(-c3ccccc3F)no2)c1,.,23µM,.,?,.,.
O=C1CC[C@@]2(C(=O)N3CCOCC3)CCCC[C@@H]2N1CCc1ccccc1,/,/,.,/,/,/
COCCNC(=S)Nc1ccc2nc(N3CCOCC3)cc(C)c2c1,.,.,?,.,.,.
Cc1cc(N2CCCN(C(=O)Nc3nncs3)CC2)ccn1,/,/,.,/,/,/
Clc1ccc(C(Cn2ccnc2)OCc2c(Cl)cccc2Cl)c(Cl)c1 (stereo not drawn),.,?,.,?,16µM,?
O=C1C2C(C(=O)N1/N=C/c1cc([N+](=O)[O-])c(O)cc1O)C1C=CC2C12CC2 (stereo not drawn),.,.,?,.,.,.
CNC(=S)N(Cc1ccc(Cl)cc1)Cc1cccs1,/,?,.,16.4µM,.,.
NC(=O)c1sc2nc(-c3ccccc3)c3c(c2c1N)CCCC3,.,?,.,16µM,.,.
CCOc1ccccc1CNC(=O)c1ccc2c(c1)N(Cc1ccc(C)cc1)CCS2,/,18µM,.,9.2µM,/,/
CC1(C)NC(=O)N(CCCC(=O)Nc2cnc3ccccc3c2)C1=O,/,/,.,/,/,/
O=[N+]([O-])c1ccc(N/N=C/c2cccc(O)c2O)cc1,?,?,?,15µM,?,?
O=C(NC(Cc1c[nH]c2ccccc12)C(=O)O)OCC1c2ccccc2-c2ccccc21 (stereo not drawn),.,.,35µM,.,.,.
O=C(CCN1CCC(c2cccs2)=N1)c1cccs1,.,5.8µM,.,5.17µM,.,.
Nc1nc(N)c2[nH]cnc2n1,.,6.5µM,.,8.2µM,?,?
CCOC(=O)c1c(C)n(-c2ccccc2)c2ccc(O)c(CN(C)C)c12,/,11.6µM,.,14.6µM,?,?
COc1ccc(C(=O)N2N=C(c3ccccc3)CC2(O)C(F)(F)F)cc1 (stereo not drawn),.,.,.,.,.,.
O=C(NCCc1noc(-c2ccncc2)n1)c1ccccc1,/,/,8.91µM,/,/,/
SMILES,IL-1B inflam inh,TDP1 cell CPT,ALOX12 inh,DT40 TDP1 no CPT,HT1080-NT tox,HT1080 IDH1KD tx
CCN(CC)CCCn1c(-c2ccc(COc3cc(C)ccc3Cl)cc2)n[nH]c1=S,/,/,35µM,/,/,/
O=C(Cn1ncc2c3ccccc3n(Cc3ccccc3F)c2c1=O)NCCCN1CCCC1=O,-52.7,?,.,.,.,.
Cc1onc(-c2c(F)cccc2Cl)c1C(=O)OCn1nnc2ccccc2c1=O,.,?,.,23.1µM,.,.
COc1ccccc1C/C(N)=N/OC(=O)c1cccs1,.,?,.,?,?,.
COc1ccc(OC)c(NC(=O)Cn2ccn3nc(-c4ccccc4)c(CO)c3c2=O)c1,/,/,.,/,/,/
CCCn1cc2c3c(cccc31)CN(C(=O)COc1ccccc1)CC2,/,/,.,/,/,/
O=C(CCCl)N1CCN(c2nc(-c3ccccc3)cs2)CC1,.,?,?,16µM,.,.
N#CCCn1cc(/C=N/NC(N)=S)c(-c2ccccc2)n1,.,?,25µM,?,.,.
COc1cc(C(=O)OCC#N)ccc1OCc1c(C)noc1C,.,?,.,23µM,?,26µM
CCOC(=O)N1CCN(C(=O)c2ccc3c(c2)N(Cc2cccc(Cl)c2)C(=O)c2ccccc2S3=O)CC1 (stereo not drawn),.,16µM,.,26µM,.,.
COc1ccc(N2CCN(c3cc(C)nc4nc(-c5ccc(C)cc5)nn34)CC2)cc1,/,.,.,.,/,/
CC(C)CN(C(=O)C1COc2ccccc2O1)c1c(N)n(CC(C)C)c(=O)[nH]c1=O (stereo not drawn),.,.,.,.,.,.
O=C(Oc1ccc2ccccc2c1Br)N1CCCCCC1,.,?,.,21µM,.,?
CCOC(=O)c1c(CSc2ccc(CC)cc2)oc2ccc(O)c(CN(C)C)c12,-101.1,8.2µM,?,7.31µM,?,20.6µM
Cc1ccc(-c2csc(N3CCC[C@@H]3C(=O)NCCn3c(-c4ccncc4)nc4ccccc43)n2)cc1,?,?,.,13µM,.,.
CCc1nc(SCC(=O)Nc2ccc3c(c2)OCCO3)c2oc3ccccc3c2n1,.,?,.,26µM,.,.
COc1ccc(C(c2nnnn2Cc2ccc(F)cc2)N2CCN(c3ccccc3)CC2)cc1 (stereo not drawn),.,?,.,?,.,.
O=C1C(=O)N(C/C=C/c2ccccc2)c2ccccc21,.,0.92µM,?,0.58µM,?,?
CCc1nc2c(OCc3ccc(OC)cc3)cccn2c1N(C)C(=O)c1ccc(OC)cc1,.,?,.,?,.,.
O=C(Cc1ccc(OCC2CCCCC2)cc1)NO,/,10µM,/,11µM,/,/
C[C@H]1CN([C@@H](C)CO)C(=O)c2cc(Br)cnc2O[C@H]1CN(C)C(=O)c1ccccn1,.,.,?,.,.,.
O=C1N[C@@H](Cc2ccccc2)COC(=O)[C@H](Cc2ccc(F)cc2)CC/C=C/C[C@@H]1CC(=O)N(CCO)Cc1ccccc1,?,?,.,?,.,?
CN1c2cc(C(=O)NCc3ccccc3)ccc2C(=O)N2CCCC21 (stereo not drawn),/,/,.,/,/,/
O=C1NC(=Nc2ccccc2Cl)S/C1=C\c1cc([N+](=O)[O-])ccc1O,.,.,31.6µM,.,.,.
CCCOc1ccc(N2C(=O)CC(SC(=N)N3N=C(c4ccccc4)CC3c3ccccc3)C2=O)cc1 (stereo not drawn),.,18.4µM,.,18.4µM,.,.
